# Source: the supplement of paper PMC5662767
# Where a name gives a salt, the structure may show the parent alone.
# System: Drosophila S2 cl14 SmoIP sensor cells
# Experiment: normalized SmoIP GFP fluorescence (untreated unstimulated = 0%, untreated Hh-stimulated = 100%); higher = more Smo activation sensor fluorescence
# Details: stimulation: mock conditioned medium (-Hh); compound concentration: 2 uM; 24 h
# 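Also: flow cytometry read-out as median GFP intensity of gated cells, compounds added 30 min before Hh-conditioned or mock medium, mock-treated cells serving as unstimulated baseline.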
row,Structure (SMILES),normalized SmoIP GFP fluorescence
1,COC(=O)Nc1ccc(-c2nc(N3CCOCC3)c3cnn(C4CCN(C(=O)OC)CC4)c3n2)cc1,-12.5%
2,COc1cc2c(Oc3ccc4[nH]c(C)cc4c3F)ncnc2cc1OCCCN1CCCC1 [Cediranib],52.4%
3,CN1CCN(CCOc2cc(OC3CCOCC3)c3c(Nc4c(Cl)ccc5c4OCO5)ncnc3c2)CC1,10.4%
4,OC(CCN1CCCCC1)(c1ccccc1)C1CC2C=CC1C2 (centres undefined) [Biperiden-hydrochloride],2.64%
5,C=CC(=O)Nc1cccc(Sc2nc(Nc3ccc(N4CCN(C)CC4)cc3)ncc2Cl)c1,36.2%
6,O=c1c(-c2ccc(O)cc2)coc2cc(O)cc(O)c12 [Genistein],-0.804%
7,c1cnc2cc3c(cc2n1)[C@@H]1CNC[C@H]3C1 [Varenicline-tartrate],2.97%
8,C[C@]12CCC3=C4CCC(=O)C=C4CC[C@H]3[C@@H]1CC[C@@]2(O)CC#N [Dienogest],10.2%
9,Cc1cc(NC(=O)Nc2ccc(N(C)C)cc2)c2cc(F)cc(F)c2n1,24.9%
10,COc1cc(Nc2ncc(F)c(Nc3ccc4c(n3)NC(=O)C(C)(C)O4)n2)cc(OC)c1OC [R406(free-base)],9.32%
11,O=C(Nc1ccc(OC(F)(F)F)cc1)c1sccc1NCc1ccnc2ccccc12,9.86%
12,N=C(N)Nc1ccc(C(=O)Oc2ccc3cc(C(=N)N)ccc3c2)cc1 [Nafamostat-mesylate],16.2%
13,CN(C)CCc1c[nH]c2ccc(Cn3cncn3)cc12 [Rizatriptan-Benzoate(Maxalt)],-0.265%
14,CC(C)CCNC(=O)C(CC(C)C)NC(=O)C1OC1C(=O)O (centres undefined) [loxistatin-acid-e-64c],34.9%
